# Reference: PubChem BioAssay (NCATS)
# “And” between values parts separate entries of the source, which are not always exact repeats. Identical values can stand only once. Unmarked numbers belong to inactive results. Results filed as inconclusive are left out. Entries that show only a call come without a potency. The source made the active and inactive calls. Unless noted, calls follow the shape of the dose curve; as a rule, active = well fitted curve in the direction sought with a large enough effect; inconclusive = small, poorly fitted or top-dose-only effect, or another doubt; inactive = no such curve, though single readings can be large; an effect the other way counts as inactive or inconclusive.
# Columns and labels:
# C33A = test: Primary qHTS to identify gynecologic anti-cancer compounds using libraries of approved drugs and bioactive compounds (AID 1345084); conditions: Gynecologic cancer cell panel viability, ATPlite luminescence, 48 h; series mostly up to 57.5 µM; also: nearly all actives have a fitted effect of over 55% in size; also: potency is read from the fitted curve at half-maximal effect
# How it was run: (§1)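 Cytotoxicity screen measuring ATP content by luciferase luminescence. Each compound is applied at five concentrations for 48 h at 37 C with 5% CO2.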
# CAOV3 = test: as above; conditions: Gynecologic cancer cell panel viability, ATPlite luminescence, 48 h; series mostly up to 57.5 µM
# How it was run: as §1
# CASKI = test: as above; conditions: Gynecologic cancer cell panel viability, ATPlite luminescence, 48 h; series mostly up to 57.5 µM
# How it was run: as §1
# Es-2 = test: as above; conditions: Gynecologic cancer cell panel viability, ATPlite luminescence, 48 h; series mostly up to 57.5 µM
# How it was run: as §1
# HeLa = test: as above; conditions: Gynecologic cancer cell panel viability, ATPlite luminescence, 48 h; series mostly up to 57.5 µM
# How it was run: as §1
# PA-1 = test: as above; conditions: Gynecologic cancer cell panel viability, ATPlite luminescence, 48 h; series mostly up to 57.5 µM
# How it was run: as §1
# Tov-21-G = test: as above; conditions: Gynecologic cancer cell panel viability, ATPlite luminescence, 48 h; series mostly up to 57.5 µM
# How it was run: as §1
# Tov112D = test: as above; conditions: Gynecologic cancer cell panel viability, ATPlite luminescence, 48 h; series mostly up to 57.5 µM
# How it was run: as §1
# Hek293T = test: as above; conditions: Gynecologic cancer cell panel viability, ATPlite luminescence, 48 h, control line for the selectivity index; series mostly up to 57.5 µM
# How it was run: as §1
# JEG-3 = test: as above; conditions: Gynecologic cancer cell panel viability, ATPlite luminescence, 48 h; series mostly up to 57.5 µM
# How it was run: as §1
# OV90 = test: as above; conditions: Gynecologic cancer cell panel viability, ATPlite luminescence, 48 h; series mostly up to 57.5 µM
# How it was run: as §1
# [1] = Drug repurposing screens with cells derived from glioblastoma tumor samples (AID 1345199); conditions: GBM patient neurospheres viability, ATP luminescence, 48 h; also: nearly all actives have a fitted effect of over 40% in size; also: potency is read from the fitted curve at half-maximal effect
# How it was run: (§2)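 Primary testing used CD133+ neurospheres from four GBM patients, seven concentrations, 48 h exposure and ATP-based viability; confirmation added three slower-growing patient lines.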
# astro = test: as above; conditions: viability, ATP luminescence, 48 h; series mostly up to 45.9 µM
# How it was run: as §2
# SKOV3 = test: Primary qHTS to identify gynecologic anti-cancer compounds using libraries of approved drugs and bioactive compounds (AID 1345084); conditions: Gynecologic cancer cell panel viability, ATPlite luminescence, 48 h; series mostly up to 57.5 µM; also: nearly all actives have a fitted effect of over 55% in size; also: potency is read from the fitted curve at half-maximal effect
# How it was run: as §1
# [2] = biological target: Nuclear receptor subfamily 1 group I member 2 (Rattus norvegicus) (UniProt Q9R1A7); test: qHTS assay for small molecule activators of the rat pregnane X receptor (rPXR) signaling pathway (AID 651751; call rule not given here); conditions: rPXR reporter cells, luciferase (One-Glo), 24 h
# Nuclear receptor subfamily 1 group I member 2 (Rattus norvegicus), sequence (Q9R1A7 whole entry, looked up): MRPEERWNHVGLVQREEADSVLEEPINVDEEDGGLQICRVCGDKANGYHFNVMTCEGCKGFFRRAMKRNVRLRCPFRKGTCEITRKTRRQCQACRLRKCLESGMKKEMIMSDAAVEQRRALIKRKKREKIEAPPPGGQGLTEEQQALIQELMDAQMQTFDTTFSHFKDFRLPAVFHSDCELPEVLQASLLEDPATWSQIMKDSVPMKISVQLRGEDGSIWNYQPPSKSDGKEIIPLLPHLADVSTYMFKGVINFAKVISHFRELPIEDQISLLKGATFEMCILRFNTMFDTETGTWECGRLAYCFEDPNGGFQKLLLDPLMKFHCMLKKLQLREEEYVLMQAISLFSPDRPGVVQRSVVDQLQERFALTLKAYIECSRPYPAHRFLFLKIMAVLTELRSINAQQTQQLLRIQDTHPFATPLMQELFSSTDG
# [3] = qHTS assay for small molecule activators of the human pregnane X receptor (PXR) signaling pathway (AID 720659; call rule not given here)
structure (smiles),measurement,setting,value
CCOC(=O)N1CCC(n2c(=O)[nH]c3cc(Cl)ccc32)CC1,Potency,C33A,inactive
same,Potency,CAOV3,inactive
same,Potency,CASKI,inactive
same,Potency,Es-2,inactive
same,Potency,HeLa,inactive
same,Potency,PA-1,inactive
same,Potency,Tov-21-G,inactive
same,Potency,Tov112D,inactive
C[C@@H](O[C@H]1OCCN(Cc2n[nH]c(=O)[nH]2)[C@H]1c1ccc(F)cc1)c1cc(C(F)(F)F)cc(C(F)(F)F)c1,Potency,C33A,inactive
same,Potency,CAOV3,inactive
same,Potency,CASKI,inactive
same,Potency,Es-2,inactive
same,Potency,Hek293T,inactive
same,Potency,JEG-3,inactive
same,Potency,OV90,inactive
same,Potency,PA-1,inactive
same,Potency,Tov-21-G,inactive
Nc1ccc2cc3ccc(N)cc3nc2c1,Potency,C33A,28.2 µM (active)
same,Potency,CAOV3,8.91 µM (active)
same,Potency,CASKI,11.2 µM (active)
same,Potency,Es-2,8.91 µM (active)
same,Potency,HeLa,17.8 µM (active)
same,Potency,Hek293T,6.31 µM (active)
same,Potency,OV90,28.2 µM (active)
same,Potency,PA-1,7.94 µM (active)
same,Potency,Tov112D,28.2 µM (active)
same,"activity, negative = cell killing","[1]; at 46.1 µM (top of the series), tumour line C",-19.3%
same,Potency,[1]; tumour line A,22.4 µM (active)
same,Potency,[1]; tumour line B,14.1 µM (active)
same,Potency,[1]; tumour line D,7.94 µM (active)
same,Potency,astro,10 µM (active)
CCCCCCCCCCCCCCCC[N+](C)(C)Cc1ccccc1,Potency,C33A,28.2 µM (active)
same,Potency,CAOV3,20 µM (active)
same,Potency,HeLa,25.1 µM (active)
same,Potency,JEG-3,inactive
same,Potency,OV90,25.1 µM (active)
same,Potency,PA-1,15.8 µM (active)
same,Potency,astro,12.6 µM (active)
C[C@@H](C1=C(CCN(C)C)Cc2ccccc21)c1ccccn1,Potency,C33A,inactive
same,Potency,CAOV3,inactive
same,Potency,CASKI,inactive
same,Potency,Es-2,inactive
same,Potency,HeLa,inactive
same,Potency,JEG-3,inactive
same,Potency,PA-1,inactive
same,Potency,SKOV3,inactive
same,Potency,Tov-21-G,inactive
same,Potency,Tov112D,inactive
same,Potency,astro,inactive
CC(C)CCCC(C)NCCC(C)C (configuration not stated),Potency,C33A,inactive
same,Potency,CAOV3,inactive
same,Potency,Es-2,inactive
same,Potency,HeLa,inactive
same,Potency,Hek293T,inactive
same,Potency,JEG-3,inactive
same,Potency,OV90,inactive
same,Potency,PA-1,inactive
same,Potency,SKOV3,inactive
same,Potency,Tov-21-G,inactive
same,Potency,Tov112D,inactive
O=C1NC(=O)/C(=C/c2ccc3c(c2)OC(F)(F)O3)S1,Potency,C33A,inactive
same,Potency,CAOV3,inactive
same,Potency,CASKI,inactive
same,Potency,Hek293T,inactive
same,Potency,SKOV3,inactive
same,Potency,Tov-21-G,inactive
same,Potency,Tov112D,inactive
COc1ccc(-n2nc(CCC(=O)N(C)O)cc2-c2ccc(Cl)cc2)cc1,Potency,C33A,inactive
same,Potency,CAOV3,inactive
same,Potency,CASKI,inactive
same,Potency,HeLa,inactive
same,Potency,Hek293T,inactive
same,Potency,SKOV3,31.6 µM (active)
same,Potency,Tov112D,inactive
CC(C)C(C)(C)C(C)(C)C(C)(C)S,Potency,C33A,inactive
same,Potency,CAOV3,inactive
same,Potency,CASKI,inactive
same,Potency,Es-2,inactive
same,Potency,HeLa,inactive
same,Potency,Hek293T,inactive
same,Potency,OV90,inactive
same,Potency,Tov-21-G,inactive
same,Potency,Tov112D,inactive
same,"activity, negative = cell killing","[1]; at 91.6 µM (top of the series), tumour line B",-9.39%
same,"activity, negative = cell killing","[1]; at 91.6 µM (top of the series), tumour line D",-2.43%
same,"activity, negative = cell killing","[1]; at 99.2 µM (top of the series), tumour line C",-11.4%
same,Potency,[1]; tumour line A,28.2 µM (active)
same,Potency,astro,inactive
same,max response,[2],-1.2% and -1.45%
same,outcome,[3],inactive
CCCCCOc1ccccc1/C(=C\SC)n1ccnc1,Potency,C33A,inactive
same,Potency,CAOV3,inactive
same,Potency,CASKI,inactive
same,Potency,Es-2,inactive
same,Potency,Hek293T,inactive
same,Potency,JEG-3,inactive
same,Potency,OV90,inactive
same,Potency,Tov-21-G,inactive
same,Potency,Tov112D,inactive
CC1(C)O[C@@H]2C[C@H]3[C@@H]4C[C@H](F)C5=CC(=O)C=C[C@]5(C)[C@@]4(F)[C@@H](O)C[C@]3(C)[C@]2(C(=O)CO)O1,Potency,C33A,inactive
same,Potency,CASKI,inactive
same,Potency,Es-2,inactive
same,Potency,HeLa,inactive
same,Potency,Hek293T,inactive
same,Potency,JEG-3,inactive
same,Potency,OV90,inactive
same,Potency,PA-1,inactive
same,Potency,SKOV3,inactive
same,Potency,Tov-21-G,inactive
same,Potency,Tov112D,inactive
O=C1NC(c2cccc([N+](=O)[O-])c2)=CCN1c1ccccc1O,Potency,C33A,inactive
same,Potency,CAOV3,inactive
same,Potency,Es-2,inactive
same,Potency,HeLa,inactive
same,Potency,OV90,inactive
same,Potency,PA-1,inactive
same,Potency,Tov-21-G,inactive
CCC(=O)O[C@H]1[C@H](O[C@@H]2[C@@H](C)[C@H](O[C@H]3C[C@@](C)(OC)[C@@H](O)[C@H](C)O3)[C@@H](C)C(=O)O[C@H](CC)[C@@](C)(O)[C@H](O)[C@@H](C)C(=O)[C@H](C)C[C@@]2(C)O)O[C@H](C)C[C@@H]1N(C)C,Potency,C33A,inactive
same,Potency,CAOV3,inactive
same,Potency,CASKI,inactive
same,Potency,Es-2,inactive
same,Potency,HeLa,inactive
same,Potency,JEG-3,inactive
same,Potency,OV90,inactive
same,Potency,PA-1,inactive
same,Potency,SKOV3,inactive
same,Potency,Tov-21-G,inactive
same,Potency,Tov112D,inactive
CCCCCCOC(=O)NC(=N)c1ccc(NCc2nc3cc(C(=O)N(CCC(=O)OCC)c4ccccn4)ccc3n2C)cc1,Potency,C33A,inactive
same,Potency,CAOV3,inactive
same,Potency,CASKI,inactive
same,Potency,HeLa,inactive
same,Potency,JEG-3,inactive
same,Potency,PA-1,inactive
same,Potency,SKOV3,inactive
same,Potency,Tov-21-G,inactive
same,Potency,Tov112D,inactive
CCOC(=O)N1CCC(Nc2ccc(Cl)cc2N)CC1,Potency,C33A,inactive
same,Potency,CAOV3,inactive
same,Potency,CASKI,inactive
same,Potency,Es-2,inactive
same,Potency,HeLa,inactive
same,Potency,Hek293T,inactive
same,Potency,JEG-3,inactive
same,Potency,SKOV3,inactive
same,Potency,Tov-21-G,inactive
same,Potency,Tov112D,inactive
C[C@H](N)C(=O)N[C@@H](C)C(=O)NC1[C@H]2CN(c3nc4c(cc3F)c(=O)c(C(=O)O)cn4-c3ccc(F)cc3F)C[C@@H]12 (some centres not stated),Potency,C33A,inactive
same,Potency,CAOV3,inactive
same,Potency,CASKI,inactive
same,Potency,Es-2,inactive
same,Potency,HeLa,inactive
same,Potency,JEG-3,inactive
same,Potency,OV90,inactive
same,Potency,SKOV3,inactive
same,Potency,Tov-21-G,inactive
same,Potency,Tov112D,inactive
